We go through 61 compounds from PubChem BioAssay AID434947 (Broad Institute, 2010).

Among all 2,200 compounds or so, about 15 (0.7%) were called active.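 The calls were made as follows: active = fitted half-maximal concentration for loss of luminescence signal no more than a set limit of log units above the top tested concentration; inconclusive = flat fit with 30 to 70% signal loss, or invalid fit; inactive = half-maximal concentration above that set limit.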 The sample as a whole holds a higher share of actives than the screen did.

The assay is described as follows: ADP-Glo luciferase signal interference – biochemical, luminescence, cell-free, homogeneous, artefact control for GSK3beta inhibitor project, dose response (AID 434947).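 Also: kinase-free counter screen of ADP-Glo detection reagents for GSK3beta hits.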 To be noted: Cell-free ADP-Glo reagents, 5 uM ADP.
Regarding `CN(Cc1c(C(=O)N/N=C/c2cccc(F)c2)nnn1-c1nonc1N)c1ccccc1`, the EC50 was > 30 µM (inactive).
The value for `COc1cccc(N=Nc2c(N)[nH][nH]c2=O)c1` was > 30 µM (inactive); that for `O=C(CN(Cc1cccs1)C(=O)CCC(=O)Nc1ccccn1)NCc1ccccc1` was > 30 µM (inactive).
The value for `O=C1Nc2cc(C(=O)NCCCN3CCCC3)ccc2S/C1=C/c1ccccc1F` was > 30 µM (inactive); that for `CCOc1ccc(/C=N/Nc2ccccn2)cc1OC` was > 30 µM (inactive).
As to `COc1cccc2cc(C(=O)CS(=O)(=O)c3ccc(C)cc3)c(=O)oc12`, the EC50 was > 30 µM (inactive).
The same measure for `c1ccc(CNc2nc(-c3cccnc3)nc3ccccc23)cc1`: > 30 µM (inactive); for `CC1=NN(C(=O)CCc2ccc3c(c2)OCO3)C(O)(C(F)(F)F)C1` (stereo unspecified): > 30 µM (inactive); for `CC(C(=O)NCc1ccccc1)n1cc([N+](=O)[O-])cn1` (stereo unspecified): > 30 µM (inactive).
With `CCn1c(SCC(=O)Nc2nccs2)nnc1C1CC1`, the EC50 was > 30 µM (inactive).
The value for `CC(C)N1CCc2c(sc(NC(=O)CCS(=O)(=O)c3ccccc3)c2C(N)=O)C1` was > 30 µM (inactive); that for `CCn1c(SCC(=O)Nc2ccc(Cl)cc2)nnc1C1CC1` was > 30 µM (inactive); that for `CCOC(=O)c1cnc2c(C)cccc2c1Nc1ccc(N2CCOCC2)cc1` was > 30 µM (inactive).
In the case of `CS(=O)(=O)N(Cc1ccccc1)c1ccc(C(=O)Nc2ccccc2Sc2ccccc2)cc1`, the EC50 was > 30 µM (inactive).
Consider `CCC(C)Nc1nc(N)c([N+](=O)[O-])c(NCc2ccccc2)n1` (stereo unspecified), for which the EC50 is > 30 µM (inactive).
The same measure for `O=C(c1cccs1)c1coc2ccc(O)c(CN(CCO)CCO)c12`: > 30 µM (inactive).
The same measure for `COc1ccc(-c2cc(C(=O)N3CCN(C(=O)c4ccco4)CC3)[nH]n2)cc1`: > 30 µM (inactive).
With `COc1cccc2c1cc1c(=O)n(CC(=O)NCCCc3ccccc3)nc(C)n12`, the EC50 is > 30 µM (inactive).
The same measure for `CCCCn1nc(NC(=O)COC)c2cc3cc(OC)ccc3nc21`: > 30 µM (inactive); for `Cc1cc(NC(=O)CSc2nnc(C3CC3)n2Cc2ccccc2)no1`: > 30 µM (inactive); for `CC(C)CCNc1nc(N)c([N+](=O)[O-])c(NC2CCCCC2)n1`: > 30 µM (inactive).
As for `Cc1ccc(S(=O)(=O)CC(=O)c2cc3cccc(C)c3oc2=O)cc1`, the EC50 was > 30 µM (inactive).
For the compound `COC(=O)c1cn(NC(=O)c2cccnc2)c(=O)c2ccccc12`, the EC50 is > 30 µM (inactive).
On to `Nc1nc(NCCO)nc(NCC2CCCO2)c1[N+](=O)[O-]` (stereo unspecified), for which the EC50 was > 30 µM (inactive).
As to `COc1ccc(-c2nn(-c3ccccc3)cc2/C=N/N2C(=O)CSC2=S)cc1`, the EC50 is > 30 µM (inactive).
For the compound `CCOC(=O)c1cnc2c(OC)cccc2c1N1CCN(c2ccc(OC)cc2)CC1`, the EC50 is > 30 µM (inactive).
The same measure for `O=C(COc1ccccc1[N+](=O)[O-])N/N=C/c1ccccn1`: > 30 µM (inactive).
The same measure for `Cc1ccccc1-c1nnc(SCc2ccc(F)cc2)o1`: > 30 µM (inactive); for `CN(C)c1ccc(C(=O)NN2C(=O)c3ccccc3C2=O)cc1`: > 30 µM (inactive); for `O=C(CCSc1nnc(-c2ccncc2)o1)Nc1ccc(F)cc1`: > 30 µM (inactive).
The value for `CCSc1ccc2nnc(-c3cccs3)n2n1` was > 30 µM (inactive); that for `CC1(C)CC(=O)C=C(Nc2ccc(F)cc2)C1` was > 30 µM (inactive); that for `COCCN(CC(=O)NCc1ccc(F)cc1)C(=O)CCC(=O)Nc1ccccn1` was > 30 µM (inactive).
Turning to `CC1(C)CC2CC(C)(CN2S(=O)(=O)c2ccc(C(=O)Nc3ccc(Cl)c(S(=O)(=O)N4CCOCC4)c3)cc2)C1` (stereo unspecified), the EC50 was > 30 µM (inactive).
`CCSc1nc2sc3c(c2c(=O)n1-c1ccccc1)CCN(C)C3`: the EC50 is > 30 µM (inactive).
As to `Cc1ccc(C(=O)O/N=C\c2ccc(N3CCCCC3)c([N+](=O)[O-])c2)cc1`, the EC50 is > 30 µM (inactive).
The same measure for `CC1CCN(Cc2c(C(=O)N/N=C/c3ccccc3O)nnn2-c2nonc2N)CC1`: > 30 µM (inactive); for `CC(OC(=O)c1nsc(Cl)c1Cl)C(=O)NCc1ccco1` (stereo unspecified): > 30 µM (inactive); for `COc1cccc(C(=O)Nc2nnc(C(C)C)s2)c1`: > 30 µM (inactive).
For `CC(C)(C)C(=O)COC(=O)c1ccc(O)cc1`, the EC50 is > 30 µM (inactive).
Regarding `Cc1ccc(SCC(=O)N2CC(C)OC(C)C2)cc1` (stereo unspecified), the EC50 is > 30 µM (inactive).
The value for `CCCNC(=O)c1ccc(Cl)cc1Cl` was > 30 µM (inactive); that for `O=c1c(O[C@@H]2O[C@H](CO)[C@@H](O)[C@H](O)[C@H]2O)c(-c2ccc(O)c(O)c2)oc2cc(O)cc(O)c12` was > 30 µM (inactive); that for `COc1cccc(C(=O)Nc2nc3ccccc3s2)c1` was > 30 µM (inactive).
The same measure for `CCCCn1nc(NC(=O)CCC)c2cc3cc(OC)ccc3nc21`: > 30 µM (inactive).
Consider `CCCn1nc(NC(=O)C(C)C)c2cc3cc(OC)ccc3nc21`, for which the EC50 is > 30 µM (inactive).
On to `Cc1csc2c(=O)n(CCO)c(=O)[nH]c12`, for which the EC50 is > 30 µM (inactive).
Regarding `CCCc1cc(=O)[nH]c(SCCOc2ccc(OCC)cc2)n1`, the EC50 was > 30 µM (inactive).
The value for `CC1=C(C(=O)Nc2ccccc2F)C(c2cccs2)C2=C(CCCC2=O)N1` (stereo unspecified) was > 30 µM (inactive); that for `CSc1nc2c(c(=O)[nH]1)C(c1ccccc1)C1=C(CC(C)(C)CC1=O)N2` (stereo unspecified) was > 30 µM (inactive); that for `COc1ccc(C(=O)OCCc2ccc(O)cc2)cc1` was > 30 µM (inactive).
Take `CN(Cc1c(C(=O)N/N=C/c2ccccc2F)nnn1-c1nonc1N)c1ccccc1`: the EC50 was > 30 µM (inactive).
Consider `CCCCC(CC)C(=O)Nc1ncc([N+](=O)[O-])s1` (stereo unspecified), for which the EC50 was > 30 µM (inactive).
The same measure for `CSc1nc(C)cc(-n2ccc(=O)[nH]c2=O)n1`: > 30 µM (inactive); for `Clc1ccc(-c2nnc(-c3ccccc3)c(N3CCSCC3)n2)cc1`: > 30 µM (inactive); for `CN(c1ncnc(N)c1[N+](=O)[O-])C1CCCCC1`: > 30 µM (inactive).
Regarding `OCCNc1nc(-c2cccnc2)nc2ccccc12`, the EC50 was > 30 µM (inactive).
The same measure for `COc1ccc2nc(C)cc(N3CCOCC3)c2c1`: > 30 µM (inactive).
In the case of `COc1ccc(C(=O)c2sc(Nc3ccccc3)nc2N)cc1`, the EC50 is > 30 µM (inactive).
The value for `CCc1ccc(/C=N/NC(=O)c2nnn(-c3nonc3N)c2CN2CCc3ccccc32)cc1` was > 30 µM (inactive).
Turning to `COc1ccccc1/C=C1\C(=O)Nc2ccccc21`, the EC50 is > 30 µM (inactive).
